Results taken from PubChem BioAssay (NCI).
The panel holds about 79,000 compounds, 15% with a hit somewhere; the sample as a whole holds those more often. Values without a mark were called inactive. Calls of active or inactive are those of the source. No stated cut-off is given here; in the data, active means growth inhibition above about 70%; inactive means the rest. Where a SMILES comes first, the peptide text is derived from it. Bridges are numbered along the chain shown (N, C = ends). [ ]: non-standard residue; d: D form. The star is where a group is joined. PhAc = O=C(Cc1ccccc1)*

Key:
[1] = NCI Yeast Anticancer Drug Screen. Data for the rad50 strain (AID 155);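 further: 0% = growth of vehicle-only cultures of the same strain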; details: S. cerevisiae rad50 strain growth inhibition; at 50.0 µM; hits give high values
Method in brief: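 Relative growth inhibition (compound vs vehicle) was measured in yeast with a defined repair-gene alteration.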

[2] = NCI Yeast Anticancer Drug Screen. Data for the mec2-1 strain (AID 157); details: S. cerevisiae mec2-1 strain, at 50.0 µM, hits give high values
Method in brief: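 mec2-1 yeast strain, carrying an alteration in DNA damage repair or cell cycle control, was exposed to compounds; growth inhibition was measured relative to vehicle-treated controls.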

[3] = NCI Yeast Anticancer Drug Screen. Data for the sgs1 mgt1 strain (AID 161);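 further: 0% = growth of cultures given vehicle only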; details: S. cerevisiae sgs1 mgt1 strain, at 50.0 µM, hits give high values
Method in brief: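 Growth of a repair-deficient yeast mutant was monitored after compound treatment and expressed as inhibition relative to vehicle-treated cultures.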

[4] = NCI Yeast Anticancer Drug Screen. Data for the cln2 rad14 strain (AID 165);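 further: 0% = growth equal to vehicle treated cultures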; details: S. cerevisiae cln2 rad14 strain, at 50.0 µM, hits give high values
Method in brief: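 Yeast carrying cln2 and rad14 alterations (cell cycle control and DNA damage repair) were exposed to compounds. Growth inhibition was measured against vehicle-treated controls.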

[5] = NCI Yeast Anticancer Drug Screen. Data for the bub3 strain (AID 167); details: S. cerevisiae bub3 mutant strain, at 50.0 µM, hits give high values
Method in brief: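 Screening used yeast with an engineered genetic alteration affecting cell cycle control. Compound-exposed cultures were compared with vehicle cultures, and reduced growth was taken as inhibition.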

[6] = NCI Yeast Anticancer Drug Screen. Data for the mlh1 rad18 strain (AID 175); details: S. cerevisiae mlh1 rad18 strain growth inhibition; at 50.0 µM; hits give high values
Method in brief: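 Growth inhibition of the yeast strain was measured after compound exposure and expressed relative to vehicle-treated controls. The strain carries defined defects in DNA damage repair.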

| Structure (SMILES) | growth inhibition [1] [%] | growth inhibition [2] [%] | growth inhibition [3] | growth inhibition [4] [%] | growth inhibition [5] | growth inhibition [6] [%] |
| --- | --- | --- | --- | --- | --- | --- |
| Cc1ccc(S(=O)(=O)N/N=C2/CC3CCC4CC2CC34)cc1 (stereo unspecified) | -51 | -0.6 | -35.2% | -25 | 12.9% | -10.1 |
| O=C(NC(=O)c1c(Cl)nc2sccn12)Nc1ccc(Cl)cc1 | -5.45 | -14.1 | -4.65% | 0.85 | -0.6% | -23.9 |
| COc1cc(C2SCC(=O)N2NC(=O)c2ccc(NC(C)=O)cc2)cc(OC)c1OC (stereo unspecified) | -11.8 | -3.95 | -5.2% | 6.15 | -12.4% | -12.2 |
| CCOC(OCC)c1ccccc1OC | 1.85 | 1.05 | 4.95% | -15.1 | 3.6% | -1.1 |
| c1ccc(N=C(Nc2ccccc2)N2CCCC2)cc1 | -33.2 | -13.6 | -28.1% | 5.7 | -19.8% | -19.4 |
| Cc1ccc2c(c1)-c1nc3nnnn3nc1C(C)(C)O2 | 21 | 6.8 | 34% | -6.85 | 15.1% | 26.8 |
| OC(c1ccccc1)C(Cl)c1ccccc1 (stereo unspecified) | 1 | -2.25 | 1.9% | -13.8 | -19.3% | 19.8 |
| O=C(O)/C=C/c1ccc(OCc2ccccc2)c(OCc2ccccc2)c1 | 0.7 | -11.7 | 7.15% | -10.9 | -8.85% | -6.9 |
| Cc1ccc(S(=O)(=O)Oc2ccccc2NS(=O)(=O)c2ccccc2)cc1 | 68.2 | 53.2 | 76.5% (active) | 52.1 | 13.5% | 48.1 |
| c1ccc2c(c1)Cc1ccc3ccccc3c1-2 | 56 | 28.7 | 34.4% | 35.8 | 64.3% | 35.1 |
| CC(O)C(NC(=O)c1cnc2ccccc2n1)C(=O)O (stereo unspecified) | -8.45 | -5.1 | 17.8% | -17.1 | 15.9% | -11.8 |
| CC(=O)C1(N=Nc2ccc(S(N)(=O)=O)cc2)CCOC1=O (stereo unspecified) | 1.35 | -11.3 | -27.1% | 32.4 | -29.4% | 22.7 |
| CC(C)CNC(=O)C(=O)NCC(C)C | -4.65 | -9.7 | -1.6% | -41.5 | -21.4% | -2.4 |
| COc1ccc(S(=O)(=O)/N=C(/C2CC3=CCC4C5CCC(=O)C5(C)CC(=O)C4C3(C)C2)N2CCCC2)cc1 (stereo unspecified) | 5.75 | 4.9 | 1.85% | -11.6 | -1.35% | -18 |
| CCCCN(CCCC)CC(O)C=O (stereo unspecified) | -7.95 | -3.95 | -0.5% | -4.85 | -8.4% | 2.95 |
| CC12CC(=O)C3C(CCC4CC(OS(=O)(=O)O)CCC43C)C1CC1OC(=O)C=C12 (stereo unspecified) | 18.2 | -8.75 | -5.85% | 15.9 | -0.9% | 25.6 |
| CC(=O)c1cc2ccccc2n(O)c1=N | -32.9 | -10.8 | -24% | 17.1 | -15.2% | -17.3 |
| N#CC/C(C#N)=C/OC(=O)c1ccc(Cl)cc1 | 12.2 | -4.5 | -13.3% | -33.5 | -17.9% | -7.15 |
| CCNc1ncnc2sc(SCc3ccccc3)nc12 | -39.3 | -20.8 | -12.7% | -0.6 | -31.1% | -37.1 |
| COc1ccc(/C=C2/C(=O)N(C(=O)c3ccc(Cl)cc3)N=C2C)cc1OC | -18.7 | -36.9 | -32.6% | -3.55 | -17.1% | -35.5 |
| COc1cccc(C2c3cc4c(cc3OC(N3CCOCC3)C2C)OCO4)c1OC (stereo unspecified) | -25.4 | -10.1 | -7.85% | 2.55 | -2.05% | -6.1 |

| Structure (SMILES) | growth inhibition [1] [%] | growth inhibition [2] [%] | growth inhibition [3] | growth inhibition [4] [%] | growth inhibition [5] | growth inhibition [6] [%] |
| --- | --- | --- | --- | --- | --- | --- |
| O=C1C(c2ccccc2)C(c2ccccc2)C(c2ccccc2)C1c1ccccc1 (stereo unspecified) | 52 | 1.05 | 15.9% | 5.65 | -4.3% | 5.65 |
| CCOC(=O)C1=C(C)NC(=O)NC1c1ccc(OC)cc1OC (stereo unspecified) | -2.15 | -25.6 | -11.7% | 18.6 | -18% | -6.5 |
| C[N+](C)(C)CCOC(=O)c1ccccc1CCl | 19.8 | 8.35 | 31.6% | 50.1 | 97.3% (active) | -17.1 |
| O=C(O)CC[C@H](NC(=O)c1ccc(-n2nc3ccc(O)cc3nc2=O)cc1)C(=O)O | -6.65 | -8.25 | 11.9% | 9.95 | 33.8% | 14.5 |
| COC(=O)CCNC(=O)c1ccccc1 | 3.5 | -1.6 | -4.75% | -5.75 | 1.2% | -3.25 |
| CCOc1ccc(OCC)c(NC(=O)OC(C)C)c1 | -6.35 | -3.25 | 20.3% | -27.5 | 47.5% | 12.9 |
| O=C(CCN1C(=O)CC1c1ccco1)N1CCOCC1 (stereo unspecified) | -1.55 | -36.1 | -10.5% | 13.1 | -18.2% | 13.3 |
| COc1c(C)c(=O)n2c3ccccc3n(C)c2c1C#N | 19.5 | 10.3 | -18.4% | 8.55 | 0.85% | 14.8 |
| CC(=O)c1c[nH]cc1CO | -1.7 | 7.8 | 8.85% | 11.3 | 11.6% | -7.75 |
| CCOc1ccc2ccccc2c1 | -28.2 | 0.7 | 1.25% | -49.5 | -3.15% | -19.7 |
| Cc1cc(C)c(N)cc1C | 3.9 | 13 | -20.4% | -43.5 | -2.2% | -2.5 |
| CN(/N=C/c1ccc(Cl)c(Cl)c1)C1=NCCCCN1 | 1.45 | -13.8 | 2.15% | -6.95 | -15.8% | -2.8 |
| COc1cccc(C2N(Cc3ccccc3OC)CCCN2Cc2ccccc2OC)c1 | 8.15 | 11.8 | 29.5% | 21.8 | -5.8% | 8 |
| CC(C)(NC(=O)OCc1ccccc1)C(=O)OC(=O)C(C)(C)NC(=O)OCc1ccccc1 | -15.9 | 21.1 | 5.85% | 13.8 | 2.15% | -19.4 |
| CC1=CC(O)CC(C)(C)C1/C=C/C(C)=C/C=C/C(C)=C/C=C/C=C(C)/C=C/C=C(C)/C=C/C1=C(C)CC(O)CC1(C)C (stereo unspecified) | 14.4 | -15.4 | 22.6% | 16.4 | -30.9% | -37.1 |
| COc1ccc(/C=C2\N=C(N/N=C\C(O)C(O)C(O)C(O)CO)NC2=O)cc1 (stereo unspecified) | -7.3 | -0.3 | 9.2% | 5.45 | -3.8% | -49.8 |
| COc1cc(C=C(C#N)C#N)ccc1OC(=O)c1cc(OC)c(OC)c(OC)c1 | -1.5 | -5.6 | 15.8% | 2.2 | 4.45% | -6.25 |
| CCCCCC(=O)OCC(CC)CC | -8.05 | -6.55 | -13.3% | -29.6 | -1.05% | 5.35 |
| O=C(Cc1ccccc1)N[C@@H]1COC(=O)[C@@H]2CCCN2C(=O)[C@@H]2CCCN2C1=O (PhAc-[dS]-Pro-Pro; ester 1-C) | -33.4 | 5.85 | -17.2% | 27.4 | -1.7% | -8.95 |
| CC1=NNC(=O)CC1C(O)c1ccc(F)cc1 (stereo unspecified) | -33.5 | 1.4 | -10.1% | -2.35 | 0% | -1.85 |
